The text below walks through data of ChEMBL document CHEMBL3988442, “University of Dundee, Small-Polar-MMV Screening Library” (2021).

Among all 48,000 compounds or so, about 13,000 (27%) showed an effect of 50% or more. The list shows a part of the results.

The test system of this experiment is Wolbachia pipientis. Put plainly: Anti-Wolbachia Cell-Based Screen. It is filed as functional. Further details: scale not given: in the data most compounds retested in dose-response had high values. The settings on record: 5 µM.
On to `COC(=O)N1C[C@H]2CC[C@@H]1CN(Cc1cscn1)C2`, for which the “Percent Effect” value is -5.87%.
For `CC(C)OC(=O)N1C[C@H]2CC[C@@H]1CN(C(=O)c1ccccc1)C2` the value was -6.398%.
For `CC(=O)N1CCCC1c1nnc2n1CCCCC2` (stereo not given) the value was 5.226%.
For `COc1ccc(CN2C[C@@H]3CCCO[C@@H]3[C@H](NC(=O)CC3CC3)C2)cc1` the value was -5.236%; for `COCCN1CCCC(CCCc2ccccn2)(C(N)=O)C1` (stereo not given), 100.6%; for `Cc1ccc(CC(=O)Nc2cc(C(C)C)n[nH]2)cn1`, 129.4%.
`Cc1cc(C(=O)N2CCOC[C@H](Oc3cnccn3)C2)c(C(F)(F)F)o1`: the “Percent Effect” value is 1.166%.
For `CCn1nc2c(cc1=O)CN(Cc1ccc(-n3cccn3)cc1)CC2` the value was 7.019%; for `Cc1nc(O)cc([C@@H]2CN(C(=O)C3CC3)C[C@H]2c2ccccc2F)n1`, 114.1%.
For `Cc1ccc(N2CCCN(C(=O)c3cc(Cl)c[nH]3)CC2)nn1` the value was -5.212%.
Then `Cc1cc(NC(=O)CNC(C)(C)c2ccccc2)on1`, with 5.655%; and `CC(C)(C)Cc1nnc(NCc2ccsc2)o1`, with -6.79%; and `Cc1ncsc1-c1nnc(C2CCN(Cc3ccc(Cl)cc3)CC2)o1`, with 113.6%.
With `C1CCC(c2nc3c(c(N4CC(N5CCOCC5)C4)n2)CCNCC3)C1`, the “Percent Effect” value was found to be -4.65%.
Then `CCN(CC)CC(=O)NCCc1csc(N2CCCC2)n1`, with 7.841%.
Then `CCc1cnc(N2CCN(Cc3ccncc3)CC2)s1`, with -22.29%.
For `COCCN1CCCC(O)(CN2CCN(Cc3ccncc3)CC2)C1=O` (stereo not given) the value was -1.626%.
For `O=c1cc(N2CCCC2)cnn1Cc1noc(C2CCCO2)n1` (stereo not given), the “Percent Effect” value was -13.05%.
For `Cc1ccoc1C(=O)N1CCc2ccc(=O)n(CCN(C)C)c2CC1.O=C(O)C(F)(F)F` the value was 99.37%; for `O=C1CCNc2ccccc2CN1Cc1ccco1`, 99.7%.
For `Cc1ccc2c(n1)N(CC1CC1)CCN(C(=O)NC1CC1)C2.O=C(O)C(F)(F)F` the value was -6.473%.
For `Cc1ccc(O)c(CN2CCc3nc(-c4cccnc4)nc(O)c3C2)c1` the value was 101.6%; for `CC(Cn1cccn1)NCCS(=O)(=O)c1ccc(Cl)cc1` (stereo not given), 2.973%; for `Cc1cc(C)n(CC2CCCN2CC(=O)Nc2nncs2)n1` (stereo not given), -0.6534%.
For the compound `OC1(CN2CCCC2)CCCN(Cc2ccc(F)cc2Cl)C1` (stereo not given), the “Percent Effect” value was determined as -5.76%.
For `COCCN1CCC(C(=O)N(C)CCOc2ccc(C)cc2Cl)C1` (stereo not given) the value was -22.94%; for `CC(C)OC(=O)CC(NC(=O)CCn1cccn1)c1ccccc1` (stereo not given), -19.71%.
Then `CC(C)c1nc(C2CCCN2CCc2ccncc2)no1` (stereo not given), with -3.016%.
For `NC(=O)c1ccc(CN2CCCC(O)C2)cc1` (stereo not given) the value was 1.38%; for `O=C(Nc1cc(C(F)(F)F)c[nH]c1=O)c1ccco1`, -1.817%; for `COc1cccc2c1OCC(NC(=O)NCCc1ccccn1)C2` (stereo not given), 120.5%.
For `CCc1ccc(C(=O)NCc2cccc(S(=O)(=O)NC)c2)o1`, the “Percent Effect” value worked out at 104.9%.
Regarding `Cc1cccc(N2CCN(CCC(=O)NCc3cccnc3)CC2)c1`, the “Percent Effect” value is reported as 6.039%.
For `C=C(C)CN1CCCC1c1nc(Cc2ccc(F)cc2)no1` (stereo not given) the value was 3.064%; for `O=C(O)CSc1nnc(-c2ccn[nH]2)n1-c1ccccc1Cl`, -20.89%; for `CCc1nc(CCNc2ncccc2S(N)(=O)=O)sc1C`, -14.32%.
For the compound `COCCNC(=O)[C@H]1CC[C@@H]2[C@@H](CCN2S(C)(=O)=O)O1`, the “Percent Effect” value is -5.573%.
`COc1ccc(CN[C@@H]2CO[C@H](CNC(=O)NC(C)C)[C@H]2O)cc1`: the “Percent Effect” value is on record as 1.543%.
Then `Cc1nn(C)c(C)c1C1CCCN1Cc1noc(C2CC2)n1` (stereo not given), with 0.5745%; and `CNC(=O)CN(C)c1cncc(OCC(C)C)n1`, with -2.547%.
In the case of `CCc1cnc(C)nc1N1CCS(=O)(=O)CC1`, the “Percent Effect” value is on record as 16.32%.
Then `CN(C)C(=O)c1n[nH]c2c1CN(Cc1nccs1)CC2.O=C(O)C(F)(F)F`, with -9.505%; and `COc1ccccc1CN(CCCn1ccnc1)CC1CCOC1.O=C(O)CC(O)(CC(=O)O)C(=O)O` (stereo not given), with 173.3%.
Then `Cc1noc([C@@H](C)NCc2ccc(F)cc2)c1C(=O)O.Cl`, with -4.042%; and `COc1ccccc1N1CCC(CNS(=O)(=O)c2c(C)nn(C)c2C)C1` (stereo not given), with -2.863%; and `CN(CC1(CO)CCC1)c1nc2c(c(=O)[nH]1)Cc1ccccc1OC2`, with 9.578%.
Then `COc1cccc(Cn2ncc(N(C)CCc3ccccc3)cc2=O)c1`, with -17.12%; and `COCCN1CCC(CNc2nccc(-c3cnn(C)c3)n2)CC1`, with 12.08%; and `Cc1cc(OCC(O)c2nc3c([nH]2)CC(C)(C)CNC3=O)ccc1Cl` (stereo not given), with 90.28%.
Consider `CCN1CCn2c(C)cnc2C12CCN(C(=O)CC(C)C)CC2.O=C(O)C(F)(F)F.O=C(O)C(F)(F)F`, for which the “Percent Effect” value is listed as -11.73%.
For the compound `O=C1CCNc2cc3c(cc2CN1CC1CC1)OCO3`, the “Percent Effect” value amounted to 89.98%.
For the compound `Cc1cnc2n(c1=O)CC(C(=O)NC1CC1)CS2` (stereo not given), the “Percent Effect” value is reported as -10.47%.
For `CS(=O)(=O)CCNCc1ccc(OCc2ccncc2)cc1` the value was 4.954%.
For `Cc1ccccc1C(C(=O)N1CCN(C(=O)c2ccc[nH]2)CC1)N(C)C` (stereo not given) the value was 2.077%; for `CC(Oc1ccc(F)c(F)c1)C(=O)N(CC(N)=O)C1CCCC1` (stereo not given), 5.493%; for `CN1CC(C(=O)NCc2cccnc2OCc2ccccc2)CC1=O` (stereo not given), 10.22%.
For `CN(CCc1ccncc1)Cc1nccn1Cc1ccccc1` the value was 0.009024%; for `Cc1ccsc1C(=O)NCc1cccnc1N(C)CCc1ccccn1`, -9.716%.
Take `Cc1cc(CN2CCC3(CC2)CC(C(=O)O)N(C(=O)C2CC2)C3)oc1C` (stereo not given): the “Percent Effect” value is given as -10.16%.
Then `Oc1cccc(CNC2CCN(CCc3ccncc3)CC2)c1`, with -20.44%; and `Nc1nc(CNc2ncnc3c2CCN(Cc2ccoc2)CC3)cs1`, with -10.72%.
Then `Cc1cnc(-c2nc(O)c3c(n2)CN(C(=O)C2CCCO2)CC3)cn1` (stereo not given), with 141.1%.
For `NC1(C(=O)NCCC2CN(Cc3ccco3)CCO2)CCCC1` (stereo not given) the value was 117.7%; for `NC(=O)[C@@H]1CN2CCN(C(=O)C3CC3)C[C@@H]2[C@H]1c1ccccc1`, 100.9%.
Regarding `CCn1cc(Cn2cc(-c3cccc(C(C)N(C)C)c3)nn2)cn1` (stereo not given), the “Percent Effect” value was -0.05647%.
In the case of `CC(C)N(C)Cc1cncc2c1CCN(C(=O)c1cccc(C#N)c1)C2.Cl.Cl`, the “Percent Effect” value amounted to -11.44%.
Then `CC(=O)Nc1nc(C(=O)NCCOc2ccccc2F)cs1`, with -9.068%.
Then `Cc1ccc(CNC(=O)Nc2nncs2)n1C`, with -4.226%; and `c1ccc(OCCCNCCn2cccn2)cc1`, with 7.776%.
On to `CNc1cc2c(nn1)CCN(C(=O)c1cc(F)cc(F)c1)C2`, for which the “Percent Effect” value is 8.008%.
As for `Cc1ccc(S(N)(=O)=O)cc1C(=O)NC1CCCC1`, the “Percent Effect” value is 60.38%.
In the case of `CCc1ncncc1C(=O)NCCNS(=O)(=O)c1ccc(C)cc1`, the “Percent Effect” value is reported as 8.343%.
For `CN(Cc1nc(-c2ccccc2)no1)Cc1cnc(N2CCOCC2)s1` the value was 97.7%; for `CC(=O)NCCNC(=O)NCCc1c(C)cc(C)cc1C`, -0.992%; for `CCN(CC)Cc1nnc2sc(-c3cc(C(C)C)[nH]n3)nn12`, 118.1%.
Then `O=C(Nc1cn[nH]c1)c1ccc(O)nc1`, with -8.814%; and `CC(c1ccco1)N(C)Cc1cccc(C(=O)Nc2nccn2C)c1` (stereo not given), with 19.16%; and `CN(C)C(=O)COCc1nnc2n1CCN(Cc1ccoc1)C2.O=C(O)C(F)(F)F`, with -2.89%.
For `CN(C1CCN(c2ccccn2)CC1)S(=O)(=O)c1cccs1` the value was -12.42%; for `CC/N=c1\nc(NCC)nc2n1C(O)(Nc1cccc(Cl)c1Cl)CS2` (stereo not given), 212.9%.
`Cc1nc(-c2ccccc2)n(CC(=O)N(C(C)C)C(C)C)n1`: the “Percent Effect” value came to 7.414%.
For `O=C(O)C(F)(F)F.c1cnc(N2CCO[C@H]3[C@H](OCC4CC4)CC[C@@H]32)nc1` the value was 118.2%.
Then `CCC(CC)c1cc(C(=O)N2CCCC(n3cncn3)C2)on1` (stereo not given), with -3.018%.
For `CCC(C)N(Cc1ccncc1)Cc1cccc(Cn2cccn2)c1` (stereo not given) the value was -14.79%; for `O=S(=O)(N1CCOCC1)N1CCC(Oc2cnccn2)CC1`, 115%.
Take `c1cncc(OC2CCN(CCn3cc4ccccc4n3)CC2)c1`: the “Percent Effect” value was found to be 92.09%.
Then `CCN(CC)S(=O)(=O)N1CCCC1C(=O)N1CCSCC1` (stereo not given), with 22.8%; and `CC(=O)Nc1nc(C(=O)N2CCCC(n3nc(C)cc3C)C2)cs1` (stereo not given), with -2.313%.
For `Cc1cccn2c(CNC(C)CCc3ccc(O)cc3)cnc12` (stereo not given) the value was -2.833%; for `Cc1nccc(-c2cccc(NCC(=O)N3CCCCCCC3)c2)n1`, 4.13%; for `O=C(Nc1ccccn1)NC1CCN(c2ccccc2OC(F)F)C1` (stereo not given), -25.38%.
With `COC1CN(C(=O)OCC(C)C)CCC(=O)N(C)c2ccccc21` (stereo not given), the “Percent Effect” value amounted to 62.93%.
As to `COc1cc(CC(=O)Nc2cccc(C(=O)N(C)C)n2)ccc1C`, the “Percent Effect” value was -9.433%.
For `C/C=C(\C)CN1C[C@H](NC(=O)CCOC)[C@@H](c2ccc(C)o2)C1` the value was 82.28%; for `Cc1ccc(N2CCCC(NCC(=O)NC3CCOCC3)C2)nn1` (stereo not given), 0.2085%.
Take `CCN(CC)C(=O)C1CCC(=O)N(CCc2cccc(F)c2)C1` (stereo not given): the “Percent Effect” value is listed as 5.387%.
Then `O=c1[nH]c2nc(NCC3CCCO3)ncc2c(=O)n1-c1cccc(F)c1` (stereo not given), with -6.626%.
For `CCN(CC)CCn1cnc(-c2ccccc2)c1-c1ncc[nH]1`, the “Percent Effect” value is reported as -14.65%.
Then `Cc1cnn(CC2CCCN2C(=O)c2ccc3cc[nH]c3c2)c1` (stereo not given), with 7.467%; and `CC(C)N(C(=O)c1ccnc(OCC(F)(F)F)c1)c1cccnc1`, with -10.5%; and `Cc1cc(C(=O)N2CCCS2(=O)=O)c(C)o1`, with 122.2%.
Then `CCn1nc2c(cc1=O)CN(Cc1nc(-c3ccccn3)no1)CC2`, with -6.264%.
Regarding `O=C(CSCC1CC1)N1CCCC(c2nccn2Cc2cccnc2)C1` (stereo not given), the “Percent Effect” value is listed as -14.92%.
For `Cn1cc(Br)cc1C(=O)NCC(C)(O)c1ccsc1` (stereo not given) the value was -10.72%; for `CN1CCc2[nH]nc(C(=O)N3CCC4(CN(C)C(=O)O4)C3)c2C1` (stereo not given), 3.232%.
